High-throughput results (PubChem BioAssay)
This is a sample that favours compounds with a hit; in the whole collection about 2.3% have one here.
ANO1 activ = activators or potentiators of mouse TMEM16A chloride channel. Q8BHY3. AID 623877. actives 0.3% (n = 340,000). B-score at 10 µM. HEK293 TMEM16A/YFP-H148Q/I152L, iodide quench fluorescence; active compounds read low;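 active = fluorescence-ratio B-score plate-corrected deviation score at least 3 library SD below zero, with starting fluorescence score within 5 deviations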;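 also: channel opened by trigger with iodide after compound preincubation; score built on the fluorescence ratio of max minus min over baseline; more negative score means more quench and so TMEM16A activation or potentiation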
TMEM16A inh = blocks the mouse calcium-activated chloride channel TMEM16A | Q8BHY3 | HEK293 TMEM16A/YFP iodide influx fluorescence, ionomycin | normalized B-score (activity score, 25-100; higher = stronger inhibition) at 10 µM | actives 1.2% (n = 310,000) | AID 588511;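 active = ratio plate-corrected score three or more library SD toward inhibition, starting fluorescence score within five deviations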;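 also: score derived from kinetic fluorescence span divided by baseline fluorescence per well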
CHT inh = inhibitors of human choline transporter CHT | Q9GZV3 | CHT-expressing cells, membrane potential dye, choline response; active compounds read low | B-score at 10 µM | actives 0.86% (n = 310,000) | AID 488975;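 active = B-score over 3 SD under the library average, and starting fluorescence ratio not unusually high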;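 also: choline stimulus applied at its EC90 after an EC20 pre-addition; B-score computed on integrated fluorescence ratio after choline addition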
Target sequence (Q9GZV3 whole entry, looked up): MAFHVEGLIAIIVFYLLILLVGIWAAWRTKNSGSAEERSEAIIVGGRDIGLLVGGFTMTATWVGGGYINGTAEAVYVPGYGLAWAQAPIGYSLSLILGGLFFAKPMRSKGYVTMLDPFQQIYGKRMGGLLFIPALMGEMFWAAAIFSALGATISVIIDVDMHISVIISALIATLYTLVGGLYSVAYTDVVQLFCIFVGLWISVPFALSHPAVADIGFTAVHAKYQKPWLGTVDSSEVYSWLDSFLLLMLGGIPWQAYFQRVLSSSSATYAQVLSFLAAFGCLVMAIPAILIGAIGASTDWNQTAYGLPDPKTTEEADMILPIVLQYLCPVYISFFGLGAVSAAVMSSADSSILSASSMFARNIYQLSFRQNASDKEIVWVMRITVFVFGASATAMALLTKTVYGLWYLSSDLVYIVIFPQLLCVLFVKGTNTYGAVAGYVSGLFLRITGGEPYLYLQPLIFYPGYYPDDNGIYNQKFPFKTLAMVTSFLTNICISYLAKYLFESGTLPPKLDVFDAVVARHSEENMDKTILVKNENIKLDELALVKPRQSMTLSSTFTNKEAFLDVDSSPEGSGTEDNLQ
CHT allo act = allosteric activators of human choline transporter CHT | Q9GZV3 | CHT-expressing cells, membrane potential dye, choline EC20; active compounds read high; LV-AA mutant CHT in HEK293 cells | B-score at 10 µM | actives 0.49% (n = 310,000) | AID 488977;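 active = initial fluorescence not abnormally high and integrated response B-score, plate-corrected, over 3 SD above library mean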
CHT inh conf = human CHT inhibition, confirmatory screen | CHT-expressing cells, choline membrane potential dye; LV-to-AA substituted CHT, HEK293 cells | AID 493221 | actives 70% (n = 2,400) | CHT activity remaining % of control (active compounds read low), % at 10 µM | shares compounds with CHT inh;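 active = choline transporter activity left, mean of duplicates at 10 µM, below buffer-only control mean minus 3 SD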;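 also: depolarization triggered by choline at its EC90 following an EC20 pre-addition; 0% = hemicholinium-3 full block and 100% = buffer-only control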
HEK293 MPD ctr = counter-screen for CHT inhibitors: effect in parental HEK293 cells; shares compounds with CHT inh; membrane potential dye, choline response; active = decrease or increase beyond buffer ±3SD; membrane potential ratio readout (active if shifted either direction beyond buffer ±3SD; no single direction) at 10 µM; actives 4% (n = 2,400); AID 493222;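 also: parental cells lack the transporter so any hit is non-specific; ratio is peak minus trough fluorescence over baseline after EC90 choline challenge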
* = called active by the depositor; i = inactive; · = no result shown.

SMILES | ANO1 activ | TMEM16A inh | CHT inh | CHT allo act | CHT inh conf | HEK293 MPD ctr
CCC(C(=O)Nc1ccon1)c1ccccc1 (configuration not stated) | i | i | i | i | · | ·
CCOc1ccc(NC(=O)Cn2nc(-c3ccccc3Cl)n(CC)c2=S)cc1 | i | i | i | i | i | i
CN(C(=O)COC(=O)C12CC3CC(CC(Cl)(C3)C1)C2)c1ccccc1 | i | · | · | · | · | ·
CCN1CCN(c2cc(C)c3cc(NC(=S)NCCCN4CCc5ccccc5C4)ccc3n2)CC1 | i | i | -5.4* | i | 31%* | 2.8*
O=C(NCC(c1cccs1)N1CCOCC1)c1cc(S(=O)(=O)N2CCOCC2)ccc1F (configuration not stated) | i | i | i | i | · | ·
CC(=O)NCC(=O)N(Cc1ccco1)C1(C(=O)NC2CCCCC2)CCCCC1 | i | i | -5.6* | i | i | i
CC(C)[C@H]1C(=O)Nc2ccccc2N1C(=O)N[C@@H](Cc1ccccc1)C(=O)N[C@H](Cc1ccccc1)C(=O)O | i | i | -7.2* | i | i | i
O=c1c2ccccc2sc2c(CO)ccc(NCCN3CCCCC3)c12 | i | · | · | · | · | ·
CC[N+]1(CC)CC2=Cc3c(ccc4ccccc34)C(C)C2C1 (configuration not stated) | i | i | -6* | i | 60%* | i
COc1cc2ncnc(NCc3ccccc3)c2cc1OC | i | i | i | i | · | ·
Nc1nc(SCC(=O)Nc2ccc([N+](=O)[O-])cc2Br)n[nH]1 | i | i | i | i | · | ·
Cc1cn2c(=O)c(C(=O)N3CCN(c4ccccc4Cl)CC3)cnc2s1 | i | i | i | i | · | ·
CCc1ccc(Nc2n[n+](-c3ccccc3)c(-c3ccc(C(=O)O)cc3)s2)cc1 | i | i | i | i | · | ·
O=C(O)C(Cc1ccnc2ccccc12)=NO | i | · | · | · | · | ·
CCCC1=NN2C(=N)/C(=C\c3ccc(SCc4ccco4)o3)C(=O)N=C2S1 | i | i | -5.8* | i | 69%* | i
CCN1CCN(CCCNC(=O)c2ccc3c(c2)N(Cc2ccccc2)CCS3)CC1 | i | i | i | i | · | ·
Cc1cccc(OCCCn2c(CCNC(=O)C(C)C)nc3ccccc32)c1 | i | i | -5.1* | i | i | i
Cc1cccc(NC(=O)CSc2nnc(CSc3nc(C)cc(C)n3)o2)c1 | i | i | i | i | · | ·
NNC(=O)c1ccc(CN2CCCCC2)o1 | i | i | -5.9* | i | i | i
Cc1ccc(C(=O)NCCCNC(=O)Cc2ccc(Cl)cc2)cn1 | i | i | i | i | · | ·
N#C/C(C(N)=O)=c1/ccc2c(c1)N1C3=C(CCCC3)CC3CCCCC31N=2 (configuration not stated) | · | i | -15* | i | 23%* | i
C=CC(=O)N=c1sc2ccccc2n1-c1ccccc1 | i | i | -6.2* | i | 37%* | i
Cc1cc(C)c(S(=O)(=O)N2CCCCC2CCNC(=O)C(=O)NCc2ccco2)c(C)c1 (configuration not stated) | i | i | i | i | · | ·
CCN(CC(=O)NCc1ccc(Cl)cc1)C(=O)CSCC(=O)Nc1ccc(OC)cc1 | i | i | i | i | · | ·
FC(F)Oc1ccc(-c2c[n+]3c(n2-c2ccccc2)CCCCC3)cc1 | i | i | i | i | · | ·
SMILES | ANO1 activ | TMEM16A inh | CHT inh | CHT allo act | CHT inh conf | HEK293 MPD ctr
OC[C@H]1O[C@@H](n2cnc3c(NC4CCCC4)nc(Cl)nc32)[C@H](O)[C@@H]1O | i | i | i | i | · | ·
CCOC(=O)c1sc2ncnc(N3CCN(C(=O)OCC)CC3)c2c1C | i | i | i | i | · | ·
O=C(CCC(=O)N1CCN(S(=O)(=O)c2ccc(Cl)cc2)CC1)NCc1ccccc1 | i | i | i | i | · | ·
CCOc1ccc(CCNC(=O)CCC(=O)N2CCOc3ccc(C)cc32)cc1OCC | -14* | i | i | i | · | ·
CC12CCC(=O)C=C1CCCC2=O (configuration not stated) | i | · | · | · | · | ·
CCOCCCNC(=O)/C(C#N)=C/c1ccc([N+](=O)[O-])o1 | i | i | -7* | i | 58%* | i
COc1ccc(N2Cc3ccc(C(=O)N/N=C\c4ccc(O)cc4O)cc3C2)cc1 | · | i | i | i | · | ·
CCOC(=O)C1(CCOc2ccccc2)CCN(Cc2ccncc2)CC1 | i | i | i | i | · | ·
Cc1ccc(C(=O)N2CCN(c3ncnc4c(C)csc34)CC2)cc1 | i | i | i | i | · | ·
C/C(=N\N=C(N)N)c1ccc(Cl)c(Cl)c1 | i | i | -11* | i | 19%* | i
CCOC(=O)C1CCN(c2c(NCCC(C)C)c(=O)c2=O)CC1 | i | i | -6.4* | i | i | i
CCN1CCN(C(=O)C2=CC(c3ccc(C)cc3)=NS(=O)(=O)N2C)CC1 | i | i | -6.6* | i | i | i
COc1cc(/C=C2\Oc3cc(O)ccc3C2=O)ccc1O | i | i | i | i | · | ·
Cn1c(CN2CCN(CCO)CC2)c(C#N)c2ccccc21 | i | i | -5.3* | i | 41%* | i
Cn1c(=O)c2c(nc(CN3CCOCC3)n2CCc2ccccc2)n(C)c1=O | i | i | -5* | i | i | i
O=C(NNC(=S)Nc1ccc(Cl)cc1)c1ccccc1OC(F)F | i | i | -5.4* | i | 44%* | i
COCCn1c(SCC(=O)Nc2ccc3[nH]c(=O)[nH]c3c2)nc2ccccc21 | i | · | · | · | · | ·
O=C(Nc1ccc(C(=O)O)cc1)Nc1ccc([N+](=O)[O-])cc1 | i | i | i | i | · | ·
COC(=O)C(CC(=O)c1ccc(Cl)cc1)c1ccccc1 (configuration not stated) | i | · | · | · | · | ·
CCCCCn1c(N)c(-c2nc3ccccc3s2)c2c([N+](=O)[O-])nn(C)c(=O)c21 | i | i | -6.3* | i | i | i
CCN(CC)CCCNC(=O)c1ccccc1NC(=O)C1=CSCCO1 | i | i | -12* | i | 21%* | i
CCc1nnc(NS(=O)(=O)c2ccc(NC(=O)c3cccc4ccccc34)cc2)s1 | i | i | i | i | · | ·
COc1ccccc1C(=O)Nc1ccc(C(=O)c2ccccc2)cc1 | i | i | -6.5* | i | i | i
Cc1cccc(OCCOC(=O)c2c(-c3ccccc3)noc2C)c1 | i | i | -5.4* | i | i | i
